# Source: ChEMBL document CHEMBL3988442, “University of Dundee, Small-Polar-MMV Screening Library” (2021)
# Hit rate of the full screen: of about 48,000 compounds, about 13,000 (27%) showed an effect of 50% or more. The list shows a part of the results.
# Test system: Wolbachia pipientis
# Experiment: Anti-Wolbachia Cell-Based Screen
# Assay type: functional
# Parameters: scale not given: in the data most compounds retested in dose-response had high values
# Details: 5 µM
row,Compound,Percent Effect [%]
1,Cc1ccc(-c2ncc(CNc3cnccc3CO)s2)cc1,-6.325
2,CC(O)CC(C)(C)CNC(=O)NCc1cccc(-n2cncn2)c1 (stereo not drawn),-1.907
3,N#Cc1ccccc1CN1C[C@@H]2CC[C@H](C1)N(CC1CC1)C2=O,-10.09
4,COc1cccc(S(=O)(=O)N2CCC(O)(CN(C)C)C2)c1 (stereo not drawn),-4.6
5,CCc1nc(C)c([C@H]2CN(C)C[C@@H]2C(=O)Nc2cccc3cn[nH]c23)[nH]1,-9.056
6,O=C(c1ccoc1)N1CCC(Nc2cccnn2)CC1,90.61
7,COc1cc(NC(=O)NCc2cc(C)oc2C)cc(OC)c1,-2.456
8,C1CCN(CCOC2CCNCC2)CC1,5.861
9,COc1cc(CNC(=O)Nc2nnc(C(F)(F)F)s2)ccc1O,-18.17
10,CN1CCC(c2nnc(CN3CCC(O)CC3)n2C)CC1,-6.188
11,O=C(NCCc1nnc2n1CCC2)NCC1(c2ccccc2)CC1,95.51
12,O=C(Nc1nnc(C2CC2)s1)NC1CCN(Cc2ccccc2)C1 (stereo not drawn),-1.377
13,CO[C@H]1CN(C(=O)c2ccc(C)o2)[C@@H]2CCCO[C@H]12,2.722
14,CSc1ccc(CN2C[C@@H]3CC[C@@](O)(c4ccc(C)cn4)[C@@H]3C2)cc1,135.2
15,CCc1nc(C)c(C(=O)NCCNc2cnccn2)s1,1.537
16,O=C(NCCCN1CCN(c2ncccn2)CC1)NCC1CCCO1 (stereo not drawn),8.99
17,CC(NC(=O)c1cc(N2CCNC2=O)ccc1F)c1ccc(F)cc1 (stereo not drawn),-0.5858
18,O=C1CC[C@H]2CN(C3CCOCC3)CC[C@H]2N1CCC1=CCCCC1,14.62
19,CCC1c2ccccc2CCN1C(=O)c1ccc(OC)nn1 (stereo not drawn),-4.117
20,CC(NC(=O)N1CCc2sccc2C1)c1nncn1C (stereo not drawn),8.221
21,CN(Cc1cc(Br)cn1C)C(=O)c1cc(Cl)ccn1,-3.777

row,Compound,Percent Effect [%]
1,Cc1cn2nc(N3CCCC3Cn3cncn3)sc2n1 (stereo not drawn),1.731
2,CS(=O)(=O)N1CCOCC2(CN(Cc3ccco3)CCO2)C1.O=C(O)C(F)(F)F (stereo not drawn),-8.773
3,CC(=O)N1CC[C@H]2OCC[C@@H](C(=O)Nc3cccnc3C)[C@H]2C1,87.27
4,O=c1oc(-c2ccc(F)cc2)nn1CN1CCCCC1,107.7
5,Cc1ccccc1C(C#N)NC(=O)CCCOc1cccnc1 (stereo not drawn),81.76
6,CN1CC(C(=O)NCc2cccnc2OCC(F)(F)F)CC1=O (stereo not drawn),1.673
7,Cc1ccccc1C(C(=O)NCCN1CCC(CO)CC1)N(C)C (stereo not drawn),-0.033
8,CC(O)CN1CCC(CNCc2c[nH]nc2C(C)(C)C)CC1 (stereo not drawn),-0.09307
9,Cc1noc([C@@]23CCO[C@@H]2CCN(C(=O)C2CCOCC2)C3)n1,-2.403
10,CC(=O)N1CCCN(C(=O)C(C)n2cncn2)CC1 (stereo not drawn),98.01
11,CC(O)CN1CCC(CNCc2cccc(OC(C)C)c2)CC1 (stereo not drawn),-7.306
12,Cc1cccc(CS(=O)(=O)CC(=O)NCCCOC(C)C)c1,-2.072
13,COc1ccc([C@@H]2CN(Cc3ccncc3)C[C@H]2N(C)C)cc1,115.9
14,Cc1ccccc1C(=O)N1CC[C@@H](N2CCC(O)CC2)[C@H](O)C1,2.362
15,CCC[C@H]1CN(Cc2ccc3c(c2)OCCO3)C[C@@H]1NC(=O)COC,-19.75
16,OCCN(Cc1cccnc1)c1ccc(Br)cn1,-12.52
17,CC(C)N(C)C(=O)CN1CCCC(c2ccc(C(=O)O)cc2)C1 (stereo not drawn),0.2821
18,O=C(c1ccc[nH]1)N1CCCn2c(CN3CCCCC3)nnc2C1,104.7
19,Cc1nn(CC(C)C)c(N(C)C)c1CNCCCNS(C)(=O)=O,11.35
20,CCCC(Cn1cnc(-c2ccccc2)c1-c1cncn1CC)N(C)C (stereo not drawn),8.465
21,NCc1ccc(Oc2cccc(Cl)c2Cl)cc1,-2.508

row,Compound,Percent Effect [%]
1,Cc1nccc(-c2ccccc2)c1C(=O)N1CCC2(CN(C)C(=O)O2)C1 (stereo not drawn),-8.281
2,O=C(NCCO)C1(CC2CC(c3ccc(F)cc3)=NO2)CCOCC1 (stereo not drawn),103.4
3,COc1ncnc(N)c1CNCC(C)SC (stereo not drawn),4.865
4,CC(NCCCn1ccnc1)c1ccc(N2CCOC2=O)cc1 (stereo not drawn),-1.07
5,Cc1ccc(NC(=O)N2CCOC(C)(c3cnn(C)c3)C2)c(C)c1 (stereo not drawn),16.86
6,COc1ccnc(N2Cc3cnc(C(C)(C)C)nc3C2)n1,-13.37
7,CC(=O)NCCNC(=O)C1(Oc2cccnc2C)CCNCC1,-9.586
8,Cc1ncnc2c1CCN(C(=O)c1cccnc1)CC2,-9.06
9,CCn1cncc1CN(Cc1ccc(OC)cc1OC)CC1CCCO1.O=C(O)CC(O)(CC(=O)O)C(=O)O (stereo not drawn),91.73
10,COCC1CN(Cc2ccoc2)Cc2cn(CC3CCOCC3)nc21 (stereo not drawn),-9.673
11,O=C(CN(Cc1cccs1)C1CCS(=O)(=O)C1)NCC1CCCCC1 (stereo not drawn),2.941
12,O=C(NCCOc1ccc(F)c(F)c1)NCc1ccncc1,-13.71
13,CC(C)c1nnc(NC(=O)NCc2ccnc(N(C)C)c2)s1,-3.838
14,CSc1[nH]nc(NC(=O)c2cccnc2)c1C#N,127.6
15,CN(C)Cc1cn2c(n1)CN(CC1CCCC1)CC2.O=C(O)C(F)(F)F.O=C(O)C(F)(F)F,-16.91
16,O=C1NC(c2ccccc2)=N[C@@]12CC[C@@H]1CN(CC3CCOCC3)C[C@@H]12,10.45
17,OCCNc1cc(N2CCC(n3cc(C4CCCC4)nn3)CC2)ncn1,104
18,O=C(NCCN1CCNCC1)c1c(O)c2ccccc2[nH]c1=O,23.98
19,Cc1ccccc1Oc1ncccc1CNC1CCC1,-4.424
20,CC(C)Cc1cc(CNC(=O)C2CCCN(Cc3ccco3)C2)no1 (stereo not drawn),-2.049
21,CCCn1ncc(C(=O)N2CCN(C3CCCC3)CC2)c1C,4.008
